# From PubChem BioAssay
# GPR151 activ = activates the human receptor GPR151. PathHunter beta-arrestin GPR151 cells, luminescence. Q8TDV0. activation, % at 11.2 µM. 650,000 tested, 1% active. AID 1508602; in the data active = activation above about 4.9%
# Target sequence (Q8TDV0 whole entry, looked up): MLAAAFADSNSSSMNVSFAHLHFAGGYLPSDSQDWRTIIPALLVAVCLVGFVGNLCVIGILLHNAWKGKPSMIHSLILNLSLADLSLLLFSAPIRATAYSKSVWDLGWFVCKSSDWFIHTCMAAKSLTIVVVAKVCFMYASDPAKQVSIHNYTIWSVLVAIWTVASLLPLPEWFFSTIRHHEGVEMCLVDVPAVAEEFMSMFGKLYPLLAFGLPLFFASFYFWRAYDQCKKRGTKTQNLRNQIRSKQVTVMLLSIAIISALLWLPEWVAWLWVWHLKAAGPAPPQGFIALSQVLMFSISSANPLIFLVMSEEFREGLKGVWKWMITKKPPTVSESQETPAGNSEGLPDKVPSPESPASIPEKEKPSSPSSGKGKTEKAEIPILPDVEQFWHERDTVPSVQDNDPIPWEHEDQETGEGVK
# MITF inh = blocks human microphthalmia-associated transcription factor; O75030; AlphaScreen MITF homodimerization, bead proximity signal; inhibition, % at 2.6 µM; 650,000 tested, 0.91% active; AID 1259374; in the data active = inhibition above about 50%
# FBW7 activator = activators of human E3 ligase FBW7. AlphaScreen FBW7–phospho-cyclin E peptide binding, activator screen. Q969H0. 650,000 tested, 0.13% active. normalized activity (activation), % at 26.1 µM. AID 1259310; in the data active = normalized activity above about 1.9%;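 note: purified mutant Fbw7 with reduced substrate affinity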
# TEAD-YAP inh = TEAD-YAP interaction inhibition; HEK-TIYL cells, TEAD-Gal4/YAP UAS-luciferase luminescence; inhibition, % at 9.12 µM; 640,000 tested, 1.4% active; AID 1259422; in the data active = inhibition above about 32%
# GPR151 conf act = human GPR151 activation, confirmation screen; shares compounds with GPR151 activ; GPR151 PathHunter beta-arrestin cells, luminescence, 90 min; % of EA-reagent control over plate median; activation, % at 11.2 µM; 6,700 tested, under 10 active; AID 1508609;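 active = mean percent activation across replicates above the confirmation screen cutoff of 4.91%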
# GPR119 counter = GPR119 activation, counter-screen for GPR151 activators | activation, % at 11.2 µM | 6,700 tested, 0.3% active | GPR119 PathHunter beta-arrestin cells, luminescence, 90 min; 0 = compound-well median, 100 = enzyme-acceptor control | shares compounds with GPR151 activ;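 active = mean percent activation in the counterscreen above 29.09%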;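 note: counterscreen on off-target GPR119 to flag nonselective hits from the GPR151 activator screen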
# A number is an active result; – = inactive; · = no result given. Sampled rows, rich in hits. Any-hit rate of the full collection: about 3.4%.
SMILES,GPR151 activ,MITF inh,FBW7 activator,TEAD-YAP inh,GPR151 conf act,GPR119 counter
CC(=O)Nc1ccc(NC(=O)c2ccc3nc(-c4ccc(C(=O)NC5CC5)cc4)sc3c2)cc1,11.1,–,–,–,–,–
COc1ccc(-n2nc3ccc(NC(=O)COc4ccc(I)cc4)cc3n2)cc1,–,–,–,–,·,·
COC(=O)CN1C(=O)S/C(=C/c2ccco2)C1=O,7.0,–,–,–,–,–
CCNC(=O)N1CCC(Cn2c(COc3ccccc3)nc3ccccc32)CC1,–,–,–,–,·,·
CC(c1ccccc1)C1CC(=O)N(c2ccc(Cl)cc2)C1=O (stereo unspecified),–,–,–,–,·,·
COc1ccc(C2C=C(c3ccc(Cl)cc3)Nc3nc(CCCO)nn32)cc1 (stereo unspecified),6.1,–,–,–,–,–
CSc1nc(N)nc(SCC(=O)Nc2ccc(Cl)cc2)c1C#N,11,–,–,–,–,–
COc1ccc(C(=O)n2nc(N)c3cc4ccc(C)cc4nc32)cc1,–,–,–,–,·,·
Cc1nnc(SCc2ccc(F)cc2)[nH]c1=O,11,–,–,–,–,–
CCCC(c1nnnn1CCOC)N1CCN(c2cccc(C(F)(F)F)c2)CC1 (stereo unspecified),5.4,–,–,–,–,–
O=C(O)c1ccc(/C=C/c2nc3ccccc3s2)cc1,–,–,–,–,·,·
CCc1ccc2[nH]c(C)c(CN(C)C3CCCCC3)c(=O)c2c1,–,–,–,–,·,·
COc1cc(Nc2nc(NCCO)c3ncn(-c4ccccc4)c3n2)cc(OC)c1OC,–,–,–,–,·,·
COc1ccc(N2C(=O)CC(NCCNC(=O)c3ccc(Cl)cc3)C2=O)cc1 (stereo unspecified),17.8,–,–,–,–,–
COc1ccc(C2Oc3c(OC)cccc3C3CC(c4ccco4)=NN32)cc1OC (stereo unspecified),7.6,–,–,–,–,–
Cc1cc(C(=O)NCCc2ccc(S(N)(=O)=O)cc2)cs1,–,–,–,–,·,·
CCCOc1ccc2oc(=O)c3c(c2c1)CCCN3C(=O)CN1CCN(C)CC1,–,–,–,–,·,·
O=C(Nc1nc(-c2cccs2)cs1)c1ccc(Br)cc1,–,–,–,–,·,·
CCOc1ccc2ccccc2c1C(=O)NCc1cccs1,–,–,–,–,·,·
COc1cc(C(=O)N(Cc2nc(-c3ccc(C)cc3)no2)C(C)C)cc(OC)c1OC,8.3,–,–,–,–,–
CN1CSC2=C(C#N)C(c3cccc(OCc4ccccc4)c3)CC(=O)N2C1 (stereo unspecified),8.7,–,–,–,–,–
CCCNC(CC(=O)Nc1ccc(OC)cc1)C(=O)O (stereo unspecified),–,–,–,–,·,·
COc1ccc(-c2c(C#N)c(N)n3c(nc4ccccc43)c2C#N)cc1OC,–,–,–,–,·,·
COC(=O)[C@@H]1C[C@H](NC(=O)c2cnsn2)CN1Cc1cccc(Cl)c1,–,–,–,–,·,·
Clc1ccc(C(Cn2ccnc2)OCc2c(Cl)cccc2Cl)c(Cl)c1 (stereo unspecified),10,–,–,·,–,–
SMILES,GPR151 activ,MITF inh,FBW7 activator,TEAD-YAP inh,GPR151 conf act,GPR119 counter
O=C1COc2cc(-c3c(NC4CCCCC4)c(=O)c3=O)ccc2N1,14,–,–,–,–,–
CCN(CC)C(=O)Cn1cnc2sc(C(=O)Nc3cc(C)ccc3OC)c(C)c2c1=O,4.9,–,–,–,–,–
Clc1ccc(CNC2CCN(Cc3ccccc3)CC2)cc1,–,–,–,–,·,·
CC1=C(C(=O)NC2CCCC2)C2(CCCCCC2)OC1=O,–,–,–,–,·,·
CN1C(=O)c2ccc(C(=O)Nc3ccccc3I)cc2C1=O,5.2,–,–,–,–,–
CCn1c(COc2cccc(C)c2)nnc1SCC(=O)Nc1cccc(C(=O)O)c1,6.3,–,–,–,–,–
COc1cc(NC(=O)c2cccc(-n3cc(NC(=O)CCCc4ccccc4)cn3)c2)cc(OC)c1OC,–,–,–,–,·,·
CN1C(=O)c2ccc(S(=O)(=O)c3ccc(C(=O)O)cc3)cc2C1=O,5.5,–,–,–,–,–
CCOC(=O)C1CCC(CN(Cc2ccc(Cl)cc2)S(=O)(=O)c2cc(C(=O)Nc3ccccc3CC)ccc2F)CC1 (stereo unspecified),–,–,–,–,·,·
CC(=O)Nc1ccc(-c2csc(NCc3ccccc3)n2)cc1,–,–,–,–,·,·
N#Cc1ccc(/C=N/NC(=O)CCc2ccccc2)cc1,6.0,–,–,–,–,–
Cc1nnc(SCC(=O)N2c3ccccc3Sc3ccccc32)n1N,7.4,–,–,–,–,–
COc1ccc(C(=O)COC(=O)c2ccc(Cl)cc2N)cc1,–,–,–,–,·,·
COc1ccc(OC)c(N=C(C)c2c(C)[nH]n(-c3nc4ccccc4s3)c2=O)c1,–,–,–,–,·,·
CCCCCCCCCCCCCCCCCCOC[C@H](COP(=O)(O)OCC[N+](C)(C)C)OC(C)=O,5.2,–,·,·,–,–
O=C(NO)c1n[nH]c(=O)c2ccccc12,–,–,–,–,·,·
Cc1noc2nc(-c3ccccc3)cc(C(F)(F)F)c12,–,–,–,–,·,·
CC1=NN(c2cccc(C(=O)O)c2)C(=O)/C1=C/c1ccc(C)o1,–,–,–,–,·,·
C=CCc1cc(/C=C2/C(=O)NC(=O)N(c3ccc(OCC)cc3)C2=O)ccc1O,9.3,–,–,–,–,–
CC(C)(C)c1nnc(N/N=C/c2ccc(O)cc2)[nH]c1=O,–,–,–,–,·,·
CC(C)(C)C(=O)COC(=O)c1ccc(S(C)(=O)=O)c([N+](=O)[O-])c1,–,–,–,–,·,·
O=C(Nc1ccc(-c2nc3ccccc3o2)cc1)c1cc(I)ccc1Cl,7.4,–,–,–,–,–
COC(=O)c1ccc(Nc2nc(C)c([N+](=O)[O-])c(Nc3ccc(C(=O)OC)cc3)n2)cc1,12.9,–,–,–,–,–
O=c1[nH]c2ccc(S(=O)(=O)N3CCN(c4ccccn4)CC3)cc2s1,5.1,–,–,–,–,–
O=S(=O)(c1ccc(Oc2ccc(S(=O)(=O)N3CCC4(CC3)OCCO4)cc2)cc1)N1CCC2(CC1)OCCO2,8.5,–,–,–,–,–
O=C(CCCOc1ccc(Cl)cc1Cl)NC1=NN(c2ccccc2)C(=O)C1,–,–,–,–,·,·
CC(C)CN1CCN(Cc2cccc3nccnc23)CC1CCO (stereo unspecified),–,–,–,–,·,·
